Screening results (PubChem BioAssay)
Rows were chosen to be rich in hits. Some 7.3% of all compounds tested hit in one or more screens of this group.
Vaccinia Venus = qHTS for Stage-Specific Inhibitors of Vaccinia Orthopoxvirus: Venus Reporter Primary qHTS; Potency, µM (top dose mostly 36.5 µM), without a hit: at the highest dose activity change, negative = inhibition, actives largely listed as inhibitors; 0.46% of 330,000 active; Vaccinia virus Venus reporter expression, fluorescence; calls by dose curve; tested in A549 cells; further: potency means the concentration at half of the fitted maximal effect; nearly all actives have a fitted effect of over 30% in size
VACV mCherry inh = qHTS for Stage-Specific Inhibitors of Vaccinia Orthopoxvirus: mCherry Reporter Primary qHTS | Potency, µM (highest dose often 36.5 µM), without a hit: at the highest dose activity change, negative = inhibition, usual class: inhibitors | Vaccinia virus mCherry reporter infection, fluorescence | 0.63% of 310,000 active; calls by dose curve; tested in A549 cells; further: potency means the concentration at half of the fitted maximal effect; nearly all actives have a fitted effect of over 35% in size
FMDV inh = High Throughput Screening for Foot and Mouth Disease Virus Antivirals; FMDV antiviral cell-based qHTS; AID 1159524, 2015; Potency, µM (titrated, usually from 57.9 µM), for inactives: top-dose activity change, negative = inhibition, usual class: inhibitors; 1.2% of 410,000 active; calls by dose curve; tested in HEK293T cells; further: read-out not given here; potency means the concentration at half of the fitted maximal effect; nearly all actives have a fitted effect of over 45% in size
HCV inh = qHTS Assay for Inhibitors of Hepatitis C Virus (HCV); Huh7.5.1 HCVcc-Cre infection, luciferase reporter, 44 h; 3.4% of 340,000 active; Potency, µM (top dose mostly 41.8 µM), for inactives: at the highest dose activity change, negative = inhibition, actives largely listed as inhibitors; AID 651820, 2012; active means well fitted inhibition curve with a large enough effect; inconclusive means small, poorly fitted or top-dose-only effect, or another doubt; inactive means no such curve, though single readings can be large or run the other way; further: potency means the concentration at half of the fitted maximal effect
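Compounds are dispensed onto cells plated 4 h earlier at 1,000 per well, with HCVcc-Cre virus (about 0.5 moi) added next. Following 44 h of culture, luminescent signal is measured for 15 sec after 15 min with substrate at room temperature.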
HCMV inh = qHTS Assay for inhibitors of the human cytomegalovirus (HCMV); HFF cells, HCMV-luciferase reporter, 72 h; active compounds read low; activity change, negative = inhibition, % at 57.5 µM; 4.5% of 410,000 active; AID 1259415, 2018; in the data active means activity change below about -60%; inconclusive means no clear call, values can overlap the other calls; inactive means above about -39%
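Inhibition of viral replication was scored as loss of reporter luminescence in HFFs infected with HCMV-luciferase (MOI 1 PFU/cell) for 72 h; compounds tested at 2 doses, normalized to buffer and Salinomycin controls.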
An asterisk follows results filed as active; i = inactive; ? = inconclusive; . = no result given; ! = a repeat was not active; [ ] = dose if it differs, or a comment. On the % scale 0 is the no-effect control and ±100 the full control effect.

SMILES	Vaccinia Venus	VACV mCherry inh	FMDV inh	HCV inh	HCMV inh
C[C@@H]1CN([C@H](C)CO)C(=O)CCCn2nncc2CO[C@H]1CN(C)S(=O)(=O)c1cccc(C#N)c1	5µM*	?	-5%	.	-9
Cc1ccccc1-c1cccc(CN2CCc3nnc(C(NS(C)(=O)=O)C(C)C)n3CC2)c1 (stereo unspecified)	-5%	-5%	-3%	.	.
COc1ccc(N2CCN(c3ncnc4scc(-c5ccccc5)c34)CC2)cc1	-3%	?	?	?	-36
Cc1ccc(Cc2nc3ccccc3nc2SCC(=O)N2CCCCC2)cc1	-1%	-11%	0%	.	3
COc1ccc(CCNC(=O)C2CCCN(c3nc(C)cc(C)n3)C2)cc1 (stereo unspecified)	-6%	-10%	?	-12%	-21
Cc1cccc[n+]1CC(=O)c1ccc([N+](=O)[O-])cc1	-5%	-21%	-7%	?	-87*
O=C(C1=C[C@@H](c2ccc3c(c2)OCO3)C[C@@H](OCCCCO)O1)N1CCN(Cc2ccc3c(c2)OCO3)CC1	-14%	i	-19%	0.56µM*	-23
COc1cc(C=O)c([N+](=O)[O-])cc1OC	.	.	-12%	.	.
CCOC(=O)C1=C(C)NC(C)=C(C(=O)OCC)C1c1ccc(Br)o1	-19%	-13%	-30%	?	-79*
O=C(CN1CCN(S(=O)(=O)c2ccccc2)CC1)Nc1ccc([N+](=O)[O-])cc1	3%	-2%	0%	?	-69*
O=C(CNC(=O)C(c1ccccc1)c1ccccc1)OCC(=O)c1ccc2ccccc2c1	-9%	5%	.	.	.
Cc1cccc(-c2nnn3c2nc(NCc2ccccc2)c2ccccc23)c1	?	-23%	6%	.	28
C1CCC(c2nn3c(-c4n[nH]c5c4CCC5)nnc3s2)CC1	?	?	?	-16%	-24
CCOc1ccc(CC(=O)NCCc2sc3nc(-c4ccc(F)cc4)nn3c2C)cc1	-26%	-17%	-22%	.	38
CN1CCN(S(=O)(=O)c2cccs2)CC1	-10%	i	-19%	0%	1
C=CCn1c(=O)c2c(nc(Br)n2Cc2ccccc2Cl)n(C)c1=O	-29%	?	?	-5%	-73*
CN1CCN(c2ncc3c(n2)CCN(Cc2ccccc2Cl)C3)CC1	-26%	-14%	-4%	.	-9
COc1cc(OC)c(OC)cc1/C=N/N(C)c1ccccc1	-17%	.	-16%	8.9µM*	-30
O=C(CN1C(=O)CC(c2ccc(F)cc2)=Nc2ccccc21)NCc1ccccc1Cl	-20%	-25%	5%	.	-64*
COc1ccc(Nc2nc(Nc3ccc(OC)cc3OC)nc(N3CCN(C)CC3)n2)c(OC)c1	-13%	-19%	?	1µM*	14
CCc1cccc(NC(=O)c2cc3c(=O)n(Cc4ccc(OC)cc4)ccc3nc2C)c1	-14%	-7%	?	.	0
CCCCCCC(O)(c1ccc(OC)cc1)C(CN1CCOCC1)c1ccccc1 (stereo unspecified)	-16%	-3%	-30%	?	-69*
COc1cccc(NC(=O)c2cn(C3CCCCC3)c(=O)c3c2c2ccccc2n3C)c1	-4%	7%	0%	.	-17
O=C(CCCN1C(=O)c2cccc3cccc(c23)C1=O)NCc1ccco1	-3%	-26%	18%	-17%	-89*
CCOc1ccc(NCc2cccn2-c2nnc(N3CCC(C(=O)NCC(C)c4ccccc4)CC3)s2)cc1 (stereo unspecified)	?	?	?	.	-80*
SMILES	Vaccinia Venus	VACV mCherry inh	FMDV inh	HCV inh	HCMV inh
S=Cc1ccc(/C=C/c2ccnc3ccccc23)cc1	-9%	-25%	.	.	.
Cc1cc(C=C2C(=O)NC(=O)NC2=O)c(C)n1-c1cccnc1	-11%	-2%	-1%	6%	-22
S=C(N/N=C1\CCc2ccccc21)NC1CCCCC1	.	.	8%	8.9µM*	-25
CCCCn1ccnc1C(=O)c1cc(S(=O)(=O)N2CCOCC2)ccc1C	.	.	-12%	11µM*	-66*
CCOC(=O)Nc1c(C(=O)OC)[nH]c2cc(OC)ccc12	-17%	?	-9%	25µM*	37
COc1cc(NC(=O)c2ccc(S(=O)(=O)N(C)c3ccccc3)cc2)cc(OC)c1	-17%	-4%	-11%	11µM*	-79*
COc1ccc(-c2nc3ccc(NS(=O)(=O)c4ccc(C)cc4)cc3o2)cc1	-9%	1%	6%	.	-13
Cc1cc(C)cc(NC(=O)C(CC(C)C)NC(=O)C2CCCCC2)c1 (stereo unspecified)	-6%	5%	-3%	.	-8
C(=N\Nc1nc2ccccc2s1)/c1ccc2c(c1)OCO2	4%	-11%	-14%	20%	87
Cc1nc2c(c(C)c1CCC(=O)Nc1cccc(C(F)(F)F)c1)c(=O)n(C)c(=O)n2C	0%	6%	?	.	-16
COc1ccc(N2CCN(C(=O)c3cccn3-c3nnc(N4CCCC4)s3)CC2)cc1	-6%	-11%	10%	.	0
COC(=O)CN1C(=O)CSc2ccc(S(=O)(=O)Nc3ccc(C)c(Cl)c3)cc21	-12%	-12%	43%	.	?
O=C1C(=O)N2C(=C1C(=O)N1CCCCCC1)c1ccccc1CC21CCCC1	-9%	-15%	-2%	-5%	-66*
CC[n+]1c(-c2ccc(C)cc2)csc1Nc1c(C)n(C)n(-c2ccccc2)c1=O	-27%	-24%	32µM*	?	-88*
Cc1ccc(NC(=O)c2sc(=S)n(-c3cc(C)ccc3F)c2N)cc1	-7%	-7%	10%	5%	-63*
CC(C)CN(C(=O)COC(=O)c1ccc2c(c1)NC(=O)CS2)C1CCS(=O)(=O)C1 (stereo unspecified)	-14%	.	-5%	-6%	-84*
Cc1cccc(CSC(Nc2ccc(F)cc2)=C(C#N)C#N)c1	?	?	?	11µM*	-102*
CC(=O)Nc1ccc(NC(=O)C(C)OC(=O)c2ccc(S(=O)(=O)N3CCCCCC3)cc2)cc1 (stereo unspecified)	0%	i	2%	?	-72*
COc1ccc(CN2C(=O)C(n3ccc4ccccc43)c3cc(OC(F)(F)F)ccc32)cc1 (stereo unspecified)	.	.	.	.	-91*
C=CCN1[C@@H](C(C)C)COCCS1(=O)=O	-8%	-18%	.	.	.
FC(F)(F)c1cccc(Nc2c3c(nc4ccc(Cl)cc24)CCC3)c1	-17%[7.34 µM]	-21%[7.34 µM]	-8%	.	-76*
COc1cc(C(=O)NCCOc2cc(C)ccc2C(C)C)cc(OC)c1OC	-29%	-10%	?	2.8µM*	-67*
